Out of some 340,000 compounds screened, about 1,000 (0.29%) were called active. The entries come from a sample that favours actives as a whole. Unmarked numbers belong to inactive results.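 Rule for the calls: active = mean replicate activation score at least 90 and every replicate individually at or above 90; inconclusive = only one of the two criteria met; inactive = neither criterion met.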
assay: compounds raising miR-122 luciferase sensor output – cell-based, single point, plate reader, miR-122 inhibitor project, primary screen (AID 602342); details: Huh7 miR-122 Renilla luciferase sensor, 48 h, hits give high values, neutral wells = 0, positive control = 100; at 16.7 µM unless noted;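 note: higher luciferase means less miR-122 activity so hits act as miR-122 inhibitors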

SMILES	activation (reporter increase)
CCC(=O)Nc1ccc2c(c1)C(=O)N(C)[C@@H]1CC[C@@H](CC(=O)NCCc3ccccc3)O[C@H]1CO2	-4.08%
Cn1cnc(S(=O)(=O)N2C[C@@H](O)COC[C@H]3O[C@@H](CC(=O)NCc4ccc(F)cc4)CC[C@@H]32)c1	2.69%
COc1ccc(OC)c(/C=N/NC(=O)c2ccc[n+](CC(=O)c3ccccc3)c2)c1	-4.06% [at 12.5 µM]
COc1ccc(C)cc1S(=O)(=O)NC1CCCCC1	375% [at 12.5 µM] (active)
O=C(CN1CCOCC1)Nc1cc(Cl)ccc1Cl	101% [at 12.5 µM] (active)
CCc1ccc(-c2cc(C)no2)cc1S(=O)(=O)NCCc1ccc(S(N)(=O)=O)cc1	124% [at 12.5 µM] (active)
O=C(C[C@@H]1C[C@@H]2c3cc(NC(=O)Nc4ccccc4F)ccc3O[C@@H]2[C@H](CO)O1)NCCc1ccccc1	-2.6%
COc1cc(OC)c(C(=O)Nc2ccccc2-c2ccccc2)cc1OC	9.15% [at 12.5 µM]
Cc1ccc(C(=O)Oc2ccc(C(=S)N3CCOCC3)cc2)cc1	-1.88% [at 12.5 µM]
CSc1nc2ccc(NC(=O)c3c(F)cccc3F)cc2s1	-16% [at 12.5 µM]
CCOc1ncccc1C(=O)NNC(=O)c1cccc(S(=O)(=O)Nc2ccccc2OC)c1	-0.667% [at 12.5 µM]
C[C@@H]1CN([C@H](C)CO)C(=O)c2cc(NC(=O)NC3CCCCC3)ccc2O[C@@H](C)CCCCO[C@H]1CN(C)S(C)(=O)=O	-11.1%
COc1ccccc1C#Cc1cnc2c(c1)C(=O)N([C@@H](C)CO)C[C@H](C)[C@@H](CN(C)C(=O)CC1CC1)O2	-1.03%
O=C(Nc1cc(S(=O)(=O)Nc2ccc(Cl)cc2)ccc1O)c1ccc(F)cc1F	118% [at 12.5 µM] (active)
O=S(=O)(NCCc1ccccn1)c1cc(Cl)cc(Cl)c1O	-4.9% [at 12.5 µM]
C[C@@H]1CN([C@H](C)CO)C(=O)c2cccc(NS(=O)(=O)c3ccc(F)cc3)c2O[C@@H]1CN(C)S(=O)(=O)c1ccccc1	-5.32%
CCC(=O)N1[C@H](CO)[C@@H]2c3ccccc3N(S(=O)(=O)c3ccccc3C)C[C@@H]21	0%
CCCNC(=O)Nc1ccc2c(c1)C(=O)N(C)[C@@H]1CC[C@@H](CC(=O)NC)O[C@H]1CO2	-13.3%
COc1ccc(NC(=O)N(C)C[C@H]2OCCCC[C@@H](C)Oc3ccc(NC(=O)NC4CCCCC4)cc3C(=O)N([C@@H](C)CO)C[C@H]2C)cc1	-3.11%
O=S(=O)(NC1CC1)c1ccc(Cl)cc1	-7.11% [at 12.5 µM]
O=C(C1CCC1)N1C[C@H]2[C@@H](c3ccccc31)[C@@H](CO)N2C(=O)c1ccccc1F	-20%
Cc1cc(-c2ccc(C)c(S(=O)(=O)Nc3ccc(S(N)(=O)=O)cc3)c2)on1	5.41% [at 12.5 µM]

SMILES	activation (reporter increase)
O=C(CCc1ccc(S(=O)(=O)NC2CCCCC2)cc1)NCc1ccccc1	101% [at 12.5 µM] (active)
O=C1c2ccccc2C(=O)C1c1ccccc1F	-3.15% [at 12.5 µM]
COc1ccc(CNS(=O)(=O)c2cc3c4c(c2)CCN4C(=O)CC3)cc1	2.78% [at 12.5 µM]
Cc1ccc(S(=O)(=O)NC2CCCCCC2)cc1	106% [at 12.5 µM] (active)
Cn1cnc([N+](=O)[O-])c1Sc1ccccc1	217% [at 12.5 µM] (active)
O=C1c2ccccc2C2=Nc3ccccc3SC(c3ccccc3F)C12 (stereo not given)	162% [at 12.5 µM] (active)
COc1ccc(NS(=O)(=O)c2ccc(NC(=O)c3ccc(N(C)S(C)(=O)=O)cc3)cc2)cc1	3.93% [at 12.5 µM]
CC(=O)NS(=O)(=O)c1ccc(NC(=S)NC(=O)C(C)(C)C)cc1	-3.58% [at 12.5 µM]
C[C@@H]1CN([C@H](C)CO)C(=O)c2cc(C#CCN(C)C)cnc2O[C@H]1CN(C)C(=O)NC1CCCC1	26%
O=C(/C=C/c1ccc2c(c1)OCCO2)c1ccc(O)cc1	7.01% [at 12.5 µM]
Cn1c(=O)n(C)c2cc(S(=O)(=O)Nc3ccc(F)cc3)ccc21	44% [at 12.5 µM]
CC(C)c1ccc(S(=O)(=O)NC2CCCC2)cc1	51.5% [at 12.5 µM]
C[C@@H]1CN([C@H](C)CO)C(=O)c2cccc(NC(=O)c3cnccn3)c2O[C@@H]1CN(C)Cc1ccncc1	-3.39%
C[C@@H]1CCCCO[C@@H](CN(C)Cc2ccncc2)[C@H](C)CN([C@@H](C)CO)C(=O)c2cc(N(C)C)ccc2O1	9.37%
O=C(C[C@@H]1CC[C@H]2[C@@H](COC[C@@H](O)CN2C(=O)c2ccc3c(c2)OCO3)O1)NC1Cc2ccccc2C1	5.8%
COc1cc(NS(=O)(=O)c2ccc3ccccc3c2)c2ncccc2c1	152% [at 12.5 µM] (active)
Cc1noc(C)c1NC(=O)N(C)C[C@H]1OCCCC[C@H](C)Oc2ccc(NC(=O)Nc3ccccc3)cc2C(=O)N([C@H](C)CO)C[C@@H]1C	-0.276%
Cc1cc(S(=O)(=O)NC2CCCCC2)ccc1OCC(=O)NCc1cccnc1	72% [at 12.5 µM]
O=C(CN1CCOCC1)Nc1c(Cl)cc(Cl)cc1Cl	-6.99% [at 12.5 µM]
O=C(NNC(=O)C1CCC1)c1ccccc1	1.59% [at 12.5 µM]
C[C@H](CO)N1C[C@H](C)[C@H](CN(C)CC2CCCCC2)Oc2c(NC(=O)c3cnccn3)cccc2C1=O	119% (active)
C[C@H]1CN([C@@H](C)CO)C(=O)c2cc(N(C)C)ccc2O[C@@H]1CN(C)S(=O)(=O)c1ccc(Cl)cc1	47.5%

SMILES	activation (reporter increase)
O=C(C1CCC1)N1CCCCN2[C@H](C1)[C@@H](c1ccc(C#CC3CCCC3)cc1)[C@@H]2CO	-25.6%
O=C(NNC(=O)c1cc(S(=O)(=O)N2CCCCC2)ccc1Cl)c1ccccc1O	-7.51% [at 12.5 µM]
CN(C[C@@H]1[C@H](c2ccccc2)[C@@H](CO)N1Cc1ccccn1)S(C)(=O)=O	0%
Cc1ccc(S(=O)(=O)Nc2ccc3c(c2)C(=O)N([C@H](C)CO)C[C@H](C)[C@H](CN(C)S(=O)(=O)c2ccc(F)cc2)O3)cc1	-7.86%
O=C(/C=C(O)/C=C/c1ccc(O)cc1)/C=C/c1ccc(O)cc1	140% [at 12.5 µM] (active)
C[C@H](CO)N1C[C@H](C)[C@H](CN(C)C(=O)Nc2cccc3ccccc23)OCCCC[C@H](C)Oc2ccc(NC(=O)Nc3ccc4c(c3)OCO4)cc2C1=O	6.96%
O=C(O)c1ccc(F)c(S(=O)(=O)Nc2ccccc2)c1	3.15% [at 12.5 µM]
CCCC(=O)Nc1ccc2c(c1)C(=O)N(C)[C@H]1CC[C@@H](CC(=O)NCc3cccc(F)c3)O[C@H]1CO2	120% (active)
C[C@@H]1CN([C@@H](C)CO)C(=O)Cc2cc(NC(=O)Nc3ccc(F)cc3)ccc2O[C@@H]1CN(C)C	-1.94%
CS(=O)(=O)N1[C@H](C(=O)NCc2ccncc2)[C@@H](CO)[C@@H]2Cn3c(ccc(C4=CCCCC4)c3=O)[C@@H]21	1.3%
C[C@@H]1CN([C@@H](C)CO)C(=O)c2cc(C#CC(C)(C)O)cnc2O[C@H]1CN(C)Cc1cccc(F)c1	0.476%
CSc1ccc(S(=O)(=O)NC2CCCCC2)cc1	102% [at 12.5 µM] (active)
COc1ccc(-c2cc(NC(C)=O)c3ncc(-c4cc(OC)c(OC)c(OC)c4)n3c2)cn1	107% [at 12.5 µM] (active)
CCC(=O)N[C@H]1C=C[C@@H](CC(=O)NCC2CCCCC2)O[C@H]1CO	-4.01%
C[C@H](CO)N1C[C@H](C)[C@@H](CN(C)Cc2ccccc2)Oc2c(NC(=O)C3CCOCC3)cccc2C1=O	14.3%
COc1ccc(NS(=O)(=O)c2ccc(F)cc2F)cn1	-2.63% [at 12.5 µM]
C[C@H](CO)N1C[C@H](C)[C@H](CN(C)Cc2ccc(C(=O)O)cc2)Oc2c(NC(=O)C3CCOCC3)cccc2C1=O	-5.1%
C[C@H](CO)N1C[C@H](C)[C@H](CN(C)C)Oc2ccc(NC(=O)c3ccncc3)cc2CC1=O	5.36%
COc1ccc(CCNC(=O)c2ccccc2OCc2ccccc2)cc1	-1.62% [at 12.5 µM]
O=C(Oc1ccc(F)cc1)N1CCOCC1	-3.21% [at 12.5 µM]
Cc1ccc(NS(=O)(=O)c2ccc(F)cc2)nc1	4.41% [at 12.5 µM]
